According to PubChem BioAssay (NCATS):
Values joined by “and” are separate entries in the source; they are usually repeats but may differ in a detail not shown here. Equal entries are not always repeated. Records with an inconclusive call do not appear. Active and inactive are the calls of the source. Calls follow the shape of the dose curve; as a rule, active = well fitted curve in the direction sought with a large enough effect; inconclusive = small, poorly fitted or top-dose-only effect, or another doubt; inactive = no such curve, though single readings can be large; an effect the other way counts as inactive or inconclusive.

Tests used:
CRL-7250 = normal cell line; test: Cytotoxic Profiling of Annotated Libraries Using Quantitative High-Throughput Screening (AID 1296008); details: Five cell lines viability, CellTiter-Glo ATP luminescence, 48-72 h; max response: hits give low values; also: nearly all actives have a fitted effect of over 60% in size; also: potency is read from the fitted curve at half-maximal effect
In short: (§1)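 Compounds were pin-transferred onto cells and incubated 48 or 72 hr at 37 degree Celsius, 95% humidity. CellTiter-Glo was added, plates sat 10 min at room temperature, then ATP-coupled luminescence was imaged as the viability read-out.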

HEK293 = test: as above; details: Five cell lines viability, CellTiter-Glo ATP luminescence, 48-72 h; max response: hits give low values
In short: as §1

HaCat [1] = test: as above; details: Five cell lines viability, CellTiter-Glo ATP luminescence, 48-72 h; max response: hits give low values
In short: as §1

KB-3-1 = test: as above; details: Five cell lines viability, CellTiter-Glo ATP luminescence, 48-72 h; max response: hits give low values
In short: as §1

NIH3T3 [2] = test: as above; details: Five cell lines viability, CellTiter-Glo ATP luminescence, 48-72 h; max response: hits give low values
In short: as §1

MCC-26 = test: qHTS assay to identify novel small-molecules to repurpose for Merkel cell carcinoma treatment (AID 1296009); details: MCC and control cell lines, CellTiter-Glo viability, 72 h; series mostly up to 46 µM; also: nearly all actives have a fitted effect of over 60% in size; also: potency is read from the fitted curve at half-maximal effect
In short: (§2)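 Viability readout: ATP luminescence (CellTiter-Glo) after 72 hr drug exposure at 37 degree celsius. Dose-response format was 8 points for NPC and 11 points for MIPE; data normalized to in-plate controls.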

WaGa = test: as above; details: MCC and control cell lines, CellTiter-Glo viability, 72 h; series mostly up to 46 µM
In short: as §2

MCC-13 = test: as above; details: MCC and control cell lines, CellTiter-Glo viability, 72 h; series mostly up to 46 µM
In short: as §2

MKL-1 = test: as above; details: MCC and control cell lines, CellTiter-Glo viability, 72 h; series mostly up to 46 µM
In short: as §2

UISO = test: as above; details: MCC and control cell lines, CellTiter-Glo viability, 72 h; series mostly up to 46 µM
In short: as §2

C33A = test: Primary qHTS to identify gynecologic anti-cancer compounds using libraries of approved drugs and bioactive compounds (AID 1345084); details: Gynecologic cancer cell panel viability, ATPlite luminescence, 48 h; series mostly up to 57.5 µM; also: nearly all actives have a fitted effect of over 55% in size
In short: (§3)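 ATP-based viability (ATPlite), 1,000 cells/well, 16 h pre-incubation, 48 h compound at 37 C, 5% CO2, 15 min RT before read.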

CAOV3 = test: as above; details: Gynecologic cancer cell panel viability, ATPlite luminescence, 48 h; series mostly up to 57.5 µM
In short: as §3

CASKI = test: as above; details: Gynecologic cancer cell panel viability, ATPlite luminescence, 48 h; series mostly up to 57.5 µM
In short: as §3

Es-2 = test: as above; details: Gynecologic cancer cell panel viability, ATPlite luminescence, 48 h; series mostly up to 57.5 µM
In short: as §3

MKL-2 = test: qHTS assay to identify novel small-molecules to repurpose for Merkel cell carcinoma treatment (AID 1296009); details: MCC and control cell lines, CellTiter-Glo viability, 72 h; series mostly up to 46 µM; also: nearly all actives have a fitted effect of over 60% in size; also: potency is read from the fitted curve at half-maximal effect
In short: as §2

HACAT [3] = test: as above; details: MCC and control cell lines, CellTiter-Glo viability, 72 h; at 44.8 µM (top of the series) unless noted
In short: as §2

HEK293T = test: as above; details: MCC and control cell lines, CellTiter-Glo viability, 72 h; at 44.8 µM (top of the series)
In short: as §2

NIH3T3 [4] = test: as above; details: MCC and control cell lines, CellTiter-Glo viability, 72 h; at 44.8 µM (top of the series) unless noted
In short: as §2
% is scaled to controls: 0 for no effect and ±100 for the full control effect.

Cc1c(CN2CCN(C(=O)C(C)C)CC2)sc2c(N3CCOCC3)nc(-c3cnc(N)nc3)nc12
inactive: Potency (WaGa)
active: Potency (CRL-7250) 0.118 µM | Potency (HEK293) 0.187 µM | Potency (HaCat [1]) 1.05 µM | Potency (KB-3-1) 0.148 µM | Potency (NIH3T3 [2]) 0.469 µM | Potency (MCC-26) 0.662 µM

O=C(c1cc(Cc2n[nH]c(=O)c3ccccc23)ccc1F)N1CCN(C(=O)C2CC2)CC1
active: Potency (CRL-7250) 9.35 µM | Potency (UISO) 16.6 µM
inactive: max response (HEK293) -77.6% | max response (HaCat [1]) -1.1% | max response (KB-3-1) -21.2% and -8.64% | max response (NIH3T3 [2]) -27.5% and -49.1% | Potency (MCC-13) | Potency (MKL-1) | Potency (C33A) | Potency (CAOV3) | Potency (CASKI) | Potency (Es-2)

CC[C@H](Nc1ncnc2nc[nH]c12)c1nc2cccc(F)c2c(=O)n1-c1ccccc1
inactive: max response (CRL-7250) -4.35% | outcome (KB-3-1) | max response (NIH3T3 [2]) -27.5% | Potency (MCC-13) | Potency (MCC-26) | Potency (MKL-1) | Potency (UISO) | activity change, negative = cytotoxicity (C33A) -4.71% [at 11.6 µM] | activity change, negative = cytotoxicity (CAOV3) -6.79% [at 11.6 µM] | activity change, negative = cytotoxicity (CASKI) -22.6% [at 11.6 µM] | activity change, negative = cytotoxicity (Es-2) -27.1% [at 11.6 µM]
active: Potency (HEK293) 23.5 µM | Potency (HaCat [1]) 13.2 µM

NNCCc1ccccc1
inactive: outcome (CRL-7250) | max response (HEK293) -15.3% | max response (HaCat [1]) -0.0842% and -11.1% | max response (KB-3-1) -10.1% and -6.14% | max response (NIH3T3 [2]) 1.01% | Potency (MCC-13) | Potency (MKL-1) | Potency (MKL-2) | Potency (UISO) | Potency (WaGa) | Potency (C33A) | Potency (CAOV3) | Potency (CASKI) | Potency (Es-2)

CN[C@@H](C)C(=O)N[C@H]1CCCC[C@H]2CC[C@@H](C(=O)N[C@@H](c3ccccc3)c3cn(CCCCc4ccc(CCCCn5cc([C@@H](NC(=O)[C@@H]6CC[C@@H]7CCCC[C@H](NC(=O)[C@H](C)NC)C(=O)N76)c6ccccc6)nn5)cc4)nn3)N2C1=O
inactive: max response (CRL-7250) -4.97% | outcome (HEK293) | outcome (HaCat [1]) | outcome (NIH3T3 [2]) | outcome (HACAT [3]) | outcome (HEK293T) | Potency (MCC-13) | Potency (MCC-26) | outcome (NIH3T3 [4])
active: Potency (MKL-1) 23.5 µM | Potency (MKL-2) 9.35 µM

O=C(Nc1ccc(F)c(C(F)(F)F)c1)Nc1nnc(-c2ccncc2)s1
inactive: max response (CRL-7250) 2.14% | max response (HEK293) -22.6% and -26.4% | max response (KB-3-1) -7.12% and -14.7% | max response (NIH3T3 [2]) -1.83% | outcome (NIH3T3 [2]) | outcome (HACAT [3]) | Potency (MCC-13) | Potency (MCC-26) | Potency (MKL-1) | Potency (MKL-2) | outcome (NIH3T3 [4]) | Potency (UISO) | Potency (WaGa) | Potency (C33A) | Potency (CAOV3) | Potency (CASKI) | Potency (Es-2)

Cc1cc2c(F)c(Oc3ncnn4cc(OC[C@@H](C)O)c(C)c34)ccc2[nH]1
inactive: max response (CRL-7250) -47.3% | max response (HaCat [1]) -13.8% | Potency (MCC-13) | Potency (MKL-1)
active: Potency (HEK293) 3.72 µM

COc1ccccc1[C@H](c1cccc2ccccc12)[C@@](C)(C#N)C(=O)N1CCC(c2cccc(C(F)(F)F)c2)CC1
active: Potency (CRL-7250) 26.4 µM | Potency (HEK293) 13.2 µM
inactive: max response (HaCat [1]) -11.9% | Potency (MCC-13) | Potency (MCC-26) | Potency (C33A) | Potency (CAOV3) | Potency (CASKI) | Potency (Es-2)

CC1(C)Cc2c(-c3ccccc3)c(-c3ccc(Cl)cc3)c(CC(=O)O)n2C1
active: Potency (HEK293) 14.6 µM
inactive: max response (CRL-7250) 2.44% | max response (HaCat [1]) -5.26% and -28.4% | max response (KB-3-1) -7.08% | max response (NIH3T3 [2]) -5.92% | Potency (MCC-13) | Potency (MKL-1) | Potency (MKL-2) | Potency (UISO) | Potency (WaGa) | Potency (C33A) | Potency (CAOV3) | Potency (CASKI) | Potency (Es-2)

COc1ccc(-c2oc3cc(OC)ccc3c2C(=O)c2ccc(C#N)cc2)cc1
inactive: outcome (CRL-7250) | outcome (HEK293) | outcome (KB-3-1) | outcome (NIH3T3 [2]) | outcome (HACAT [3]) | outcome (HEK293T) | Potency (MCC-13) | Potency (MCC-26) | Potency (MKL-1) | outcome (NIH3T3 [4]) | Potency (UISO) | Potency (WaGa)

C[C@]1(c2nc3c(C(N)=O)cccc3[nH]2)CCCN1
inactive: max response (CRL-7250) -16.5% | max response (HEK293) -23.2% | max response (HaCat [1]) -38.2% | max response (KB-3-1) -0.184% | max response (NIH3T3 [2]) -22% | Potency (MCC-13) | Potency (MKL-1) | Potency (MKL-2) | Potency (UISO) | Potency (WaGa)

COc1ccc(COc2cc3oc(=O)c4cc(C(C)O)ccc4c3cc2OC)cc1 (centres undefined)
inactive: outcome (HaCat [1]) | outcome (HACAT [3]) | Potency (MCC-13) | Potency (MCC-26) | Potency (MKL-1) | Potency (MKL-2) | Potency (UISO)
active: Potency (CRL-7250) 10.5 µM | Potency (HEK293) 14.8 µM

CCOc1ccn(-c2ccc(F)cc2)c(=O)c1C(=O)Nc1ccc(Oc2ccnc(N)c2Cl)c(F)c1
active: Potency (HEK293) 26.4 µM | Potency (HaCat [1]) 23.5 µM | Potency (KB-3-1) 13.2 µM
inactive: max response (CRL-7250) -27.8% | Potency (MCC-13) | Potency (MCC-26) | Potency (MKL-1) | Potency (MKL-2) | Potency (WaGa) | Potency (C33A) | Potency (CASKI) | Potency (Es-2)

Cc1n[nH]c(C)c1Cc1sc2c(c1C(=O)N1C[C@H](O)CO1)c(=O)n(C)c(=O)n2CC(C)C
inactive: max response (CRL-7250) -7.94% | max response (HaCat [1]) -3.78% and -14.4% | outcome (KB-3-1) | Potency (MCC-13) | Potency (MCC-26) | Potency (MKL-1) | Potency (MKL-2) | Potency (UISO) | Potency (WaGa) | Potency (C33A) | Potency (CAOV3) | Potency (CASKI) | Potency (Es-2)
active: Potency (HEK293) 0.184 µM
